Measurements published in PubChem BioAssay AID602454 (National Center for Advancing Translational Sciences (NCATS), 2012).
Inconclusive results are not listed. Activity calls are given as the source filed them. How the calls were made is not given here.

experiment: qHTS Assay for Inhibitors of Influenza NS1 Protein Function: Viral Replication TCID50; details: Influenza virus replication in cells, at 10 µM, stronger effect = lower value
Source text: Influenza is a world-wide public health problem and emerging forms of the virus have the potential to cause a pandemic of equal or greater magnitude to the outbreaks recorded in 1918, 1957 or 1968. Vaccine development is proceeding and there also exist two classes of anti-influenza compounds. However these therapeutic modalities are neither fully effective nor widely enough available to fulfill global needs. In addition their potential usefulness against newly emergent strains is not known. Efforts are needed to develop novel agents against influenza virus, including broad-spectrum agents. Identification of small molecules that inhibit NS1 function either directly or by interfering with specific cellular pathways may be a key to increasing our defense against the virus.
We have miniaturized and optimized a cell based assay in which NS1 from influenza A is expressed in the budding yeast S. cerevisiae. NS1 is a multi-functional protein that counters the host innate immune response and facilitates viral versus cellular gene expression. Expression of NS1 causes a pronounced slow growth phenotype in yeast due to its intrinsic molecular activities. Small molecules that suppress the slow growth phenotype can be identified by a straightforward growth recovery assay using optical density (OD) as the measurement. The same yeast strain not expressing NS1 was used as positive control in the yeast growth recovery assay.
Hits resulting from the primary screen and other follow-up screens, were tested in two concentrations in this viral replication assay.
NIH Chemical Genomics Center [NCGC]
NIH Molecular Libraries Probe Centers Network [MLPCN]
Assay Submitter (PI): Daniel Engel, University of Virgina
Cell monolayers were infected at an m.o.i. of 0.1 for 48 h in the presence or absence of the compound, which was added at the beginning of infection. Virus titres were determined by TCID50 analysis (Reed, L. J. & Muench, H. (1938). A simple method of estimating fifty per cent endpoints. Am J Epidemiol 27, 493-497)

SMILES | viral titer (log10 TCID50)
COc1cc(-c2c(C#N)c(N)nc3c2c(C)nn3-c2ccc(F)cc2)ccc1O | 6 (active)
COc1cc(-c2c(C#N)c(N)nc3c2c(C)nn3-c2ccc(C)c(C)c2)cc(OC)c1OC | 9 (active)
COc1cccc(-c2ccnc3c2c(C)nn3-c2ccc(F)cc2)c1 | 8.5 (active)
COc1cc(-c2c(C#N)c(N)nc3c2c(C)nn3-c2ccc(Cl)cc2)cc(OC)c1OC | 9 (active)
COc1ccc(-c2c(C#N)c(=O)[nH]c3c2c(C)nn3-c2ccccc2)cc1OC | 8.66 (active)
COc1cc(-c2c3c(C)nn(-c4ccccc4)c3nc3[nH]c(=O)[nH]c(=O)c23)cc(OC)c1O | 8.33 (active)
COc1cc(-c2c(C(=O)O)cnc3c2c(C)nn3-c2ccc(F)cc2)ccc1O | 8.5 (active)
COc1cc(-c2ccnc3c2c(C)nn3-c2ccc(F)cc2)ccc1O | 8.68 (active)
COc1ccc(-c2ccnc3c2c(C)nn3-c2ccc(F)cc2)cc1OC | 8.66 (active)
Cc1nn(-c2ccccc2)c2nc3[nH]c(=O)[nH]c(=O)c3c(-c3ccc4c(c3)OCO4)c12 | 8.33 (active)
COc1cccc(-n2nc(C)c3c(-c4ccc(O)c(OC)c4)ccnc32)c1 | 9 (active)
COc1ccc(-c2c3c(C)nn(-c4ccccc4)c3nc3[nH]c(=O)[nH]c(=O)c23)cc1OC | 8.33 (active)
COc1ccc(-c2c(C#N)c(=O)[nH]c3c2c(C)nn3-c2ccc(F)cc2)cc1OC | 9 (active)
COc1cc(-c2c(C#N)c(N)nc3c2c(C)nn3-c2ccc(C)c(C)c2)ccc1O | 8.5 (active)
COc1ccc(-c2c(C#N)c(N)nc3c2c(C)nn3-c2ccc(F)cc2)cc1OC | 8.66 (active)
COc1ccc(-c2c(C#N)c(N)nc3c2c(C)nn3-c2ccc(C)cc2)cc1OC | 9 (active)
COc1ccc(-c2ccnc3c2c(C)nn3-c2ccc(F)cc2)cc1 | 8.33 (active)
COc1cc(-c2c(C#N)c(=O)[nH]c3c2c(C)nn3-c2ccccc2)cc(OC)c1OC | 7.66 (active)
Cc1nn(-c2ccc(F)cc2)c2nc(N)c(C#N)c(-c3ccc(O)c(O)c3)c12 | 7.66 (active)
COc1ccc(-c2c3c(C)nn(-c4ccccc4)c3nc3[nH]c(=O)[nH]c(=O)c23)cc1O | 8.66 (active)

same assay, conditions: Influenza virus replication in cells, viral titer, at 5 µM, stronger effect = lower value

SMILES | viral titer (log10 TCID50)
COc1cc(-c2c(C#N)c(N)nc3c2c(C)nn3-c2ccc(F)cc2)ccc1O | 7.66
COc1cc(-c2c(C#N)c(N)nc3c2c(C)nn3-c2ccc(C)c(C)c2)cc(OC)c1OC | 9
COc1cccc(-c2ccnc3c2c(C)nn3-c2ccc(F)cc2)c1 | 9
COc1cc(-c2c(C#N)c(N)nc3c2c(C)nn3-c2ccc(Cl)cc2)cc(OC)c1OC | 9
COc1ccc(-c2c(C#N)c(=O)[nH]c3c2c(C)nn3-c2ccccc2)cc1OC | 9
COc1cc(-c2c3c(C)nn(-c4ccccc4)c3nc3[nH]c(=O)[nH]c(=O)c23)cc(OC)c1O | 8.66
COc1cc(-c2c(C(=O)O)cnc3c2c(C)nn3-c2ccc(F)cc2)ccc1O | 8.88
COc1cc(-c2ccnc3c2c(C)nn3-c2ccc(F)cc2)ccc1O | 8.88
COc1ccc(-c2ccnc3c2c(C)nn3-c2ccc(F)cc2)cc1OC | 9
Cc1nn(-c2ccccc2)c2nc3[nH]c(=O)[nH]c(=O)c3c(-c3ccc4c(c3)OCO4)c12 | 8.66
COc1cccc(-n2nc(C)c3c(-c4ccc(O)c(OC)c4)ccnc32)c1 | 9
COc1ccc(-c2c3c(C)nn(-c4ccccc4)c3nc3[nH]c(=O)[nH]c(=O)c23)cc1OC | 9
COc1ccc(-c2c(C#N)c(=O)[nH]c3c2c(C)nn3-c2ccc(F)cc2)cc1OC | 9
COc1cc(-c2c(C#N)c(N)nc3c2c(C)nn3-c2ccc(C)c(C)c2)ccc1O | 8.66
COc1ccc(-c2c(C#N)c(N)nc3c2c(C)nn3-c2ccc(F)cc2)cc1OC | 8.66
COc1ccc(-c2c(C#N)c(N)nc3c2c(C)nn3-c2ccc(C)cc2)cc1OC | 9
COc1ccc(-c2ccnc3c2c(C)nn3-c2ccc(F)cc2)cc1 | 9
COc1cc(-c2c(C#N)c(=O)[nH]c3c2c(C)nn3-c2ccccc2)cc(OC)c1OC | 8.5
Cc1nn(-c2ccc(F)cc2)c2nc(N)c(C#N)c(-c3ccc(O)c(O)c3)c12 | 8.5
COc1ccc(-c2c3c(C)nn(-c4ccccc4)c3nc3[nH]c(=O)[nH]c(=O)c23)cc1O | 8.66
